Out of some 310,000 compounds screened, about 14,000 (4.5%) showed an effect of 50% or more. The effect is printed as a negative number. For the sample, strong results were picked, then their nearest neighbours and some compounds at random.
target: human ether-à-go-go-related gene (hERG) potassium channel (human, UniProt Q12809); assay: primary screen, population patch clamp on CHO cells stably expressing hERG; higher = less effect of the substance
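Further: peak tail current of the secondary pulse compared with the same well before compound.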

Chain of human ether-à-go-go-related gene (hERG) potassium channel (Q12809 whole entry, looked up): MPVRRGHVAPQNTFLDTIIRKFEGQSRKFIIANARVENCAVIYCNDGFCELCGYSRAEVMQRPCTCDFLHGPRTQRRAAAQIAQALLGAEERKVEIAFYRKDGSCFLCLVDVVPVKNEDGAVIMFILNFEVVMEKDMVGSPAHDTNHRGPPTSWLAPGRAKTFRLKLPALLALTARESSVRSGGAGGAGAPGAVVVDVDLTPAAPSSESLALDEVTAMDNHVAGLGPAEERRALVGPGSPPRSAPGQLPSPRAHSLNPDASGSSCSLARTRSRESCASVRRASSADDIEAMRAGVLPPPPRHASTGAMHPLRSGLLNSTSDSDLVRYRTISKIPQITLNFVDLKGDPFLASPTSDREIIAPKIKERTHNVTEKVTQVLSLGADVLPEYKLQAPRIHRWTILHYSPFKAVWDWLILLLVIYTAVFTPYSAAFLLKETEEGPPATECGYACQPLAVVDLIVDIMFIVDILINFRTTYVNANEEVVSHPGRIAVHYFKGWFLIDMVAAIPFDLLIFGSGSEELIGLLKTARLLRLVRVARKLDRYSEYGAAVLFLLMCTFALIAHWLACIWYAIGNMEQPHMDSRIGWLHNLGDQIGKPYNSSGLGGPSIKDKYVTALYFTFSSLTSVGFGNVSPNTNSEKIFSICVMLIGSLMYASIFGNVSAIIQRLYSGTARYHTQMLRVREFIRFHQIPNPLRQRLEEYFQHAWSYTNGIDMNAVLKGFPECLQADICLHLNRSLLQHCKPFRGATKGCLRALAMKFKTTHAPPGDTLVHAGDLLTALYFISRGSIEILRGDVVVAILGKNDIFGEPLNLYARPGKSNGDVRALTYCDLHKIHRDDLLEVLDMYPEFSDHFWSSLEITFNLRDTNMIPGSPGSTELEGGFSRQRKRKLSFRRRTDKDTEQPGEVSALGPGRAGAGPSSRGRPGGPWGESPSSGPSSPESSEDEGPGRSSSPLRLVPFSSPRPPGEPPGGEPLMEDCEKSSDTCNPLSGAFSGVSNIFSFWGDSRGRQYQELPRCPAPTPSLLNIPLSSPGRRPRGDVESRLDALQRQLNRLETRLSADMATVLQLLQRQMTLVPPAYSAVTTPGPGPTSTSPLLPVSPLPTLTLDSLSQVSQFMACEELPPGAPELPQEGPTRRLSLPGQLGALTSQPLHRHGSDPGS

**Q.** Which “hERG current change (%, negative = inhibition) at 10uM” value does the source give for `CCc1ccc2oc(=O)cc(CN3CCN(CCO)CC3)c2c1` here?
**A.** -14.9%

**Q.** With `COCC1CCCCN1Cc1cn[nH]c1-c1ccc2cc(OC)ccc2c1` (stereo not drawn) as the molecule, how does the “hERG current change (%, negative = inhibition) at 10uM” value read?
**A.** -70.2%

**Q.** With `CCn1ccnc1CN(C)Cc1cn(-c2ccc(C)cc2)nc1-c1ccc(F)cc1` as the molecule, how does the “hERG current change (%, negative = inhibition) at 10uM” value read?
**A.** -39.9%

**Q.** `CCCNC(=O)c1ccc(CNc2c(N3CCC(C(=O)OCC)CC3)c(=O)c2=O)cc1` was tested. Which “hERG current change (%, negative = inhibition) at 10uM” value did it give?
**A.** 3.8%

**Q.** How did the “hERG current change (%, negative = inhibition) at 10uM” value turn out when `O=C(CSc1nnc(-c2cccnc2)n1CCN1CCCCC1)Nc1cccc(Cl)c1` was run?
**A.** -79.8%

**Q.** With `Cc1cc(NC(=O)COC(=O)c2cc(S(=O)(=O)N(C)c3ccccc3)ccc2Cl)no1` as the molecule, how does the “hERG current change (%, negative = inhibition) at 10uM” value read?
**A.** 0.766%

**Q.** How did the “hERG current change (%, negative = inhibition) at 10uM” value turn out when `FC(F)(F)c1nnc2ccc(Sc3ccccn3)nn12` was run?
**A.** 17.1%

**Q.** For `COc1ccc(OCC(=O)N2CCN(C(=O)c3ccc([N+](=O)[O-])cc3)CC2)cc1`, which “hERG current change (%, negative = inhibition) at 10uM” value is on record?
**A.** -67.2%

**Q.** How did the “hERG current change (%, negative = inhibition) at 10uM” value turn out when `CNC.Cc1cccn2c(NCC3CCCO3)c(C(C)C)nc12.Cl` (stereo not drawn) was run?
**A.** -12.7%

**Q.** How did the “hERG current change (%, negative = inhibition) at 10uM” value turn out when `Cl.O=C1C2CCCN2C(=O)N1CCCN1CCN(c2cccc(Br)c2)CC1` (stereo not drawn) was run?
**A.** -9.07%

**Q.** With `NCC(c1ccccc1Cl)c1c[nH]c2ccccc12` (stereo not drawn) as the molecule, how does the “hERG current change (%, negative = inhibition) at 10uM” value read?
**A.** 12.8%

**Q.** `Cc1ccc(C(=O)C[n+]2ccc3ccccc3c2)cc1.[Br-]` was tested. Which “hERG current change (%, negative = inhibition) at 10uM” value did it give?
**A.** -33.6%

**Q.** With `CN(C)c1cccc(C(=O)NCc2ccc(Cl)cc2)c1` as the molecule, how does the “hERG current change (%, negative = inhibition) at 10uM” value read?
**A.** -8.25%

**Q.** With `CC(=O)c1cccc(CN2CCCC(N3CCN(c4ccccc4F)CC3)C2)c1` (stereo not drawn) as the molecule, how does the “hERG current change (%, negative = inhibition) at 10uM” value read?
**A.** -35.3%

**Q.** How did the “hERG current change (%, negative = inhibition) at 10uM” value turn out when `C=CCNC(=O)c1oc2ccc(S(=O)(=O)N3CCC4(CC3)OCCO4)cc2c1C` was run?
**A.** 0.761%

**Q.** For `Cc1ccc(CC(=O)Nc2cccc([N+](=O)[O-])c2)cc1`, which “hERG current change (%, negative = inhibition) at 10uM” value is on record?
**A.** 15.8%

**Q.** For `O=C(CN1CCN(C(=O)N2CCOCC2)CC1)Nc1cc(Cl)ccc1Cl`, which “hERG current change (%, negative = inhibition) at 10uM” value is on record?
**A.** -59.9%

**Q.** For `COc1cc(CN(C)Cc2nc3cc(C(F)(F)F)ccc3c(=O)[nH]2)ccc1OC(F)F`, which “hERG current change (%, negative = inhibition) at 10uM” value is on record?
**A.** -66.5%

**Q.** How did the “hERG current change (%, negative = inhibition) at 10uM” value turn out when `CCc1ccc(-c2cc(C)no2)cc1S(=O)(=O)NCc1ccccc1OC` was run?
**A.** -15.8%

**Q.** Which “hERG current change (%, negative = inhibition) at 10uM” value does the source give for `O=C(O)c1cc(-c2cccs2)nn1-c1cccc(Cl)c1` here?
**A.** 17.8%

**Q.** `COc1ccccc1OCCCCN1CCCCC1` was tested. Which “hERG current change (%, negative = inhibition) at 10uM” value did it give?
**A.** -1.89%

**Q.** How did the “hERG current change (%, negative = inhibition) at 10uM” value turn out when `CC(C)COc1ccc(C(=O)CCN2CCCCC2)cc1.Cl` was run?
**A.** -41.4%

**Q.** How did the “hERG current change (%, negative = inhibition) at 10uM” value turn out when `Cc1nc2cc(-c3ccccc3)nn2c(C)c1CCC(=O)N1CCC2(CC1)OCCO2` was run?
**A.** -47.2%

**Q.** `O=C(NNC(=O)c1ccc(Cl)cc1Cl)c1ccncc1` was tested. Which “hERG current change (%, negative = inhibition) at 10uM” value did it give?
**A.** 17%

**Q.** For `CN(C)CCCN(C(=O)COc1ccccc1)c1nc2c(F)cccc2s1.Cl`, which “hERG current change (%, negative = inhibition) at 10uM” value is on record?
**A.** -81.2%

**Q.** Which “hERG current change (%, negative = inhibition) at 10uM” value does the source give for `CCCC(=O)Nc1ccc2c(c1)nc(CCN1CCN(c3ccccn3)CC1)n2C` here?
**A.** -25.5%

**Q.** For `Cc1nn(Cc2ccc(Cl)cc2)c(C)c1NC(=O)c1c(-c2ccccc2)noc1C`, which “hERG current change (%, negative = inhibition) at 10uM” value is on record?
**A.** -65.1%

**Q.** With `CC1(C)CC(=O)c2cnc(NCC3CCCO3)nc2C1` (stereo not drawn) as the molecule, how does the “hERG current change (%, negative = inhibition) at 10uM” value read?
**A.** 7.24%

**Q.** With `Cc1cc(NC(=O)c2sc(Nc3ccc(F)cc3)nc2N)no1` as the molecule, how does the “hERG current change (%, negative = inhibition) at 10uM” value read?
**A.** 20%

**Q.** How did the “hERG current change (%, negative = inhibition) at 10uM” value turn out when `CC1CN(C)C(C)CC1OC(=O)C(c1ccccc1)c1ccccc1` (stereo not drawn) was run?
**A.** -73.7%

**Q.** With `CCOc1ccc2ccccc2c1/C=N/NC(=O)c1c(C)cc(C)[nH]c1=O` as the molecule, how does the “hERG current change (%, negative = inhibition) at 10uM” value read?
**A.** 0.637%

**Q.** For `COc1ccc(N2CCN(C(c3cccs3)C(C)NS(C)(=O)=O)CC2)cc1` (stereo not drawn), which “hERG current change (%, negative = inhibition) at 10uM” value is on record?
**A.** 7.84%

**Q.** Which “hERG current change (%, negative = inhibition) at 10uM” value does the source give for `CCN(CC)CCCNC(=O)CN1N=C(c2ccc(OC)cc2)CCC1=O` here?
**A.** 14.5%

**Q.** With `CCOc1ccc(/C(O)=C2/C(=O)C(=O)N(CCN(C)C)C2c2ccccc2)cc1Cl` (stereo not drawn) as the molecule, how does the “hERG current change (%, negative = inhibition) at 10uM” value read?
**A.** -5.2%

**Q.** With `Cc1ccc(C(=O)OCC(=O)Nc2ccc(C(N)=O)cc2)s1` as the molecule, how does the “hERG current change (%, negative = inhibition) at 10uM” value read?
**A.** 10.1%

**Q.** For `O=C(C1CC(=O)N(c2ccc(Cl)cc2)C1)N1CCCCCC1` (stereo not drawn), which “hERG current change (%, negative = inhibition) at 10uM” value is on record?
**A.** -8.92%

**Q.** `Cc1cccn2c(=O)c3cc(C(=O)NCc4ccc(F)cc4)c(=N)n(CC4CCCO4)c3nc12` (stereo not drawn) was tested. Which “hERG current change (%, negative = inhibition) at 10uM” value did it give?
**A.** -74%

**Q.** With `Cc1ccc(-n2c(SCC(=O)Nc3ccc4c(c3)OCCO4)nnc2-c2ccco2)cc1` as the molecule, how does the “hERG current change (%, negative = inhibition) at 10uM” value read?
**A.** -30.9%

**Q.** For `COc1ccc(OCC(O)CN2CCCCC2)cc1.Cl` (stereo not drawn), which “hERG current change (%, negative = inhibition) at 10uM” value is on record?
**A.** 8.1%

**Q.** For `S=C(Cc1ccc(Cl)cc1)N1CCOCC1`, which “hERG current change (%, negative = inhibition) at 10uM” value is on record?
**A.** 11.1%

**Q.** Which “hERG current change (%, negative = inhibition) at 10uM” value does the source give for `Cc1ccc(C(O)(C(=O)NNS(=O)(=O)c2ccc(C)cc2)c2ccc(C)cc2)cc1` here?
**A.** -5.55%

**Q.** Which “hERG current change (%, negative = inhibition) at 10uM” value does the source give for `CC(=O)Nc1ccc(Nc2cc(C)nc3ccccc23)cc1` here?
**A.** -7.21%

**Q.** How did the “hERG current change (%, negative = inhibition) at 10uM” value turn out when `COC(=O)c1ccc(Oc2c(Cl)cccc2[N+](=O)[O-])cc1` was run?
**A.** 3.65%

**Q.** How did the “hERG current change (%, negative = inhibition) at 10uM” value turn out when `Cc1nnc(SCc2ccccc2)nc1/C=C/NOCc1ccc(Cl)cc1Cl` was run?
**A.** 13.9%

**Q.** For `Cc1ccc(C)c(SCC(=O)NNC(=O)c2csc(N3CCOCC3)n2)c1`, which “hERG current change (%, negative = inhibition) at 10uM” value is on record?
**A.** -55.1%

Reference: publication PMC4336329 (PLoS ONE, 2015)
